From PubChem BioAssay (NCATS) come the findings set out here.

Several values for one entry are separate records, joined by “and”; a condition that tells them apart may be missing. Equal values may be shown once. Unmarked numbers belong to inactive results. Records with an inconclusive call do not appear. Activity calls are given as the source filed them. Unless noted, calls follow the shape of the dose curve; as a rule, active = well fitted curve in the direction sought with a large enough effect; inconclusive = small, poorly fitted or top-dose-only effect, or another doubt; inactive = no such curve, though single readings can be large; an effect the other way counts as inactive or inconclusive.

A short description of assay [1]: Cell Viability - Jurkat (AID 426;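 active = dose-dependent loss of cell ATP signal giving a full or clear fitted curve, ranked by lower potency value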;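 also: potency is read from the fitted curve at half-maximal effect; cells exposed to compound for 40 hours at 37 °C before ATP read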). The settings on record: qHTS. In a few lines: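 Cells of the human T-cell leukemia line Jurkat (E6-1) are seeded at 5000 per well, treated with compound across a concentration range for 40 hours at 37 °C, then lysed with CellTiter-Glo; luminescence reports ATP.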
A general note: In qHTS, concentration-response curves come from the screen itself.

The nature of assay [2]: Cell Viability - Hek293 (AID 427;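 active = compounds whose dose-response curve shows a full or clear partial loss of cell viability, called from curve shape rather than a numeric limit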;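 also: potency is read from the fitted curve at half-maximal effect; cells exposed to compound for 40 hours at 37 °C before reading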). The settings on record: qHTS. In a few lines: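 Luminescent ATP read-out (CellTiter-Glo, 20 min RT) after 40 hr compound exposure at 37 °C in complete medium. Signal normalized to DMSO (basal) and 100 uM tamoxifen (100% inhibition); concentration-response fitted with the standard Hill equation to give AC50.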
A short description of assay [3]: Cell Viability - SH-SY5Y (AID 544). Also: nearly all actives have a fitted effect of over 55% in size. Also: potency is read from the fitted curve at half-maximal effect.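 As to viability change, negative = cytotoxic: 0% = DMSO alone and -100% = 100 µM tamoxifen.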 The settings on record: SH-SY5Y neuroblastoma cell viability; viability change, negative = cytotoxic: at 92.2 µM (top of the series). In a few lines: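 Cells were plated at 1500 per well and allowed 5 hr at 37 °C. Compounds were added across a concentration range and incubated 40 hr at 37 °C. CellTiter-Glo was added for 20 min at room temperature before luminescence reading.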

Assay [4] can be described thus: Cellular Toxicity (caspase-3) BJ (AID 658). The settings on record: BJ fibroblasts, luminescence; Potency: caspase-3 activation; series mostly up to 91.7 µM. In a few lines:
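qHTS, BJ fibroblasts, 1000 cells/well; 5 hr preincubation, 16 hr compound, 37 °C; Caspase-Glo 3/7 reagent, 1 hr RT; luminescence. DMSO = 0%, 10 uM staurosporine = 100%. Hill-equation AC50.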

The target in assay [5] is Vitamin D3 receptor (Homo sapiens) (UniProt P11473). Put plainly: qHTS assay for small molecule antagonists of vitamin D receptor signaling (AID 588541; calls by dose curve;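 also: receptor activated by calcitriol during compound treatment; % is scaled to controls: 0 for no effect and ±100 for the full control effect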). Particulars: HEK293T VDR-UAS-bla, beta-lactamase ratio, antagonist mode; series mostly up to 76.7 µM. In a few lines: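 VDR-UAS-bla HEK293T cells in 2% charcoal-stripped FBS were stimulated with 1-alpha,25-dihydroxyvitamin D3 (3 nM final) plus compound for 16 h at 37 C. The beta-lactamase CCF4 readout was normalized to 50 nM agonist and DMSO, and Hill fits gave IC50.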
Sequence of Vitamin D3 receptor (Homo sapiens) (P11473 whole entry, looked up): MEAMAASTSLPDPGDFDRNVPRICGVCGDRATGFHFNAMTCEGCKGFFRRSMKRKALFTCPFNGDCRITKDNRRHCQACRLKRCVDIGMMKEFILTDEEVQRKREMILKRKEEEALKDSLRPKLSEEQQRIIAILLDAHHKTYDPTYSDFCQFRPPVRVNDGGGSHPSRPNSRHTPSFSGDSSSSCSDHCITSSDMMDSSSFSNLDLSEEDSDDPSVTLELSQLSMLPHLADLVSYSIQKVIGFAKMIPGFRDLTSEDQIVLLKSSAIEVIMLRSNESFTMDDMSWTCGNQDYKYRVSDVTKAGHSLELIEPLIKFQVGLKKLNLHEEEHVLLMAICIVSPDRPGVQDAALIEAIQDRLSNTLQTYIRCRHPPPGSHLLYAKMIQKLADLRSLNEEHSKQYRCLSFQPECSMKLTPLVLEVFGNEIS

The target is the same in assay [6]. As to the kind of experiment: qHTS assay for small molecule agonists of vitamin D receptor signaling (AID 588543; calls by dose curve; also: potency is read from the fitted curve at half-maximal effect;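 as to activation: 0% = DMSO basal and 100% = reference agonist control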). Particulars: HEK293T VDR-UAS-bla, beta-lactamase ratio, 16 h; series mostly up to 76.8 µM. In a few lines:
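Measured: β-lactamase reporter activity (CCF4, 405 nm excitation, 460/530 nm emission) in HEK293T VDR-UAS-bla cells after 16 h compound exposure at 37 °C. Normalization against 50 nM 1α,25-dihydroxyvitamin D3 and DMSO; Hill-fit EC50.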

Assay [7] has as its target Thyroid hormone receptor beta (Homo sapiens) (UniProt P10828). As to the kind of experiment: qHTS assay for small molecule agonists of thyroid hormone receptor beta signaling (AID 588545; calls by dose curve; also: potency is read from the fitted curve at half-maximal effect;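 as to activation: 0% = DMSO only and 100% = 10 nM T3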). The settings on record: TR-UAS-bla GripTite HEK 293, beta-lactamase ratio, agonist mode, 18 h; series mostly up to 76.7 µM. Put shortly:
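Compounds were tested as agonists in TR-UAS-bla-GripTite HEK 293 cells. After 18 hrs at 37 C, CCF4 substrate was added and fluorescence read after 2 hrs at room temperature.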

Assay [8] is described as follows: qHTS assay for small molecule agonists of the antioxidant response element (ARE) signaling pathway (AID 651741; active = well fitted activation curve with a large enough effect in the signal ratio; the % refers to the signal ratio; also: potency is read from the fitted curve at half-maximal effect; as to activation: % of control where 0% means no effect). The settings on record: HepG2 ARE-bla reporter, beta-lactamase FRET ratio, 16 h; series mostly up to 96 µM. Put shortly:
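Stably integrated ARE-beta-lactamase reporter HepG2 cells; 16 h compound incubation, 37 C; LiveBLAzer FRET substrate 2 h at room temperature; fluorescence intensity.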

The nature of assay [9]: qHTS assay for small molecule activators of the nuclear factor-kappa B (NF-kB) signaling pathway (AID 651749; active = well fitted activation curve with a large enough effect in the signal ratio; the % refers to the signal ratio; also: % of control where 0% means no effect). Particulars: NF-kB-bla ME-180 cells, beta-lactamase FRET ratio, 16 h; hits give high values. Put shortly:
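In this qHTS format, compounds acting as activators increase NF-kB-driven beta-lactamase in ME-180 cells, measured as disrupted FRET after 16 hr exposure at 37C and 5% CO2.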

Assay [10] can be described thus: qHTS assay for small molecule disruptors of the mitochondrial membrane potential - 1 hr assay (AID 651754; calls by dose curve; also: % is scaled to controls: 0 for no effect and ±100 for the full control effect; nearly all actives have a fitted effect of over 35% in size). The settings on record: series mostly up to 92.2 µM. Put shortly: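 Loss of mitochondrial potential shifts the cationic dye from red mitochondrial aggregates to green cytoplasmic monomers. Cells (HepG2) are treated with compound for 1 hr before a 30 min dye incubation at 37C.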

The target of assay [11] is Tumor necrosis factor (Homo sapiens) (UniProt P01375). As to the kind of experiment: qHTS assay to identify small molecules that stimulate Tumor Necrosis Factor-alpha (TNF-alpha) secretion (AID 651757; active = well fitted curve in the direction sought with a large enough effect in the signal ratio; the % refers to the signal ratio; also: 0% is about no effect). The settings on record: Human cells, HTRF 665/615 ratio; series mostly up to 92.2 µM. Put shortly: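 Human monocytic THP-1 cells are plated, treated with compound and held at 37 C for 17 hrs. Labeled anti-TNF-alpha antibody mixture is then added; after 3 hr at room temperature, TR-FRET signal reports secreted TNF-alpha.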
Sequence of Tumor necrosis factor (Homo sapiens) (P01375 whole entry, looked up): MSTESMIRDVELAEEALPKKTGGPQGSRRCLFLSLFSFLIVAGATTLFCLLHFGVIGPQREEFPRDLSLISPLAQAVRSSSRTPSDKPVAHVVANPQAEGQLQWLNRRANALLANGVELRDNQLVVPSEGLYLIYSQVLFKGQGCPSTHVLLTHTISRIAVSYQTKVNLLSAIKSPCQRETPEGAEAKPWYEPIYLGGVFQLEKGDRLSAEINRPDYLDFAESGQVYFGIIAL

Assay [12] can be described thus: Cell Viability - NIH 3T3 (AID 541).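 Also: plate controls were DMSO alone for no effect and tamoxifen positive control for full effect; nearly all actives have a fitted effect of over 25% in size.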 Particulars: NIH 3T3 cell viability, qHTS; activity change, negative = cytotoxicity: at 92.2 µM (top of the series). Put shortly:
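Cells seeded at 1000/well, rested 5 hr at 37 °C, then dosed and incubated 40 hr at 37 °C. CellTiter-Glo added, 20 min room temperature, luminescence read. AC50 by Hill fit.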

The target in assay [13] is Cytochrome P450 3A4 (Homo sapiens) (UniProt P08684). Put plainly: qHTS Assay for Inhibitors and Substrates of Cytochrome P450 3A4 (AID 884). Also: % is scaled to controls: 0 for no effect and ±100 for the full control effect; nearly all actives have a fitted effect of over 50% in size. The settings on record: recombinant CYP3A4, Luciferin-PPXE luminescence; series mostly up to 57.1 µM. Put shortly:
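Luminescent readout of luciferin produced by CYP3A4 (20 nM) dealkylation of Luciferin-PPXE, 25 uM (its KM). NADPH-driven reaction ran 60 min at RT after 10 min compound preincubation; data scaled to 57 uM ketoconazole as 100% inhibition.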

The target of assay [14] is Nuclear receptor ROR-gamma (Homo sapiens) (UniProt P51449). As to the kind of experiment: qHTS assay for small molecule antagonists of the retinoid-related orphan receptor gamma (ROR-gamma) signaling pathway (AID 651802). Also: nearly all actives have a fitted effect of over 60% in size. Also: potency is read from the fitted curve at half-maximal effect. Particulars: ROR-gamma antagonist cell reporter assay; series mostly up to 92.2 µM. Put shortly: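 Steps: cells dispensed; compound or DMSO transferred by pin tool; doxycycline added to induce the ROR response element-driven luciferase; plates held 16hr at 37C; ONE-Glo added and luminescence measured.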
Sequence of Nuclear receptor ROR-gamma (Homo sapiens) (P51449 whole entry, looked up): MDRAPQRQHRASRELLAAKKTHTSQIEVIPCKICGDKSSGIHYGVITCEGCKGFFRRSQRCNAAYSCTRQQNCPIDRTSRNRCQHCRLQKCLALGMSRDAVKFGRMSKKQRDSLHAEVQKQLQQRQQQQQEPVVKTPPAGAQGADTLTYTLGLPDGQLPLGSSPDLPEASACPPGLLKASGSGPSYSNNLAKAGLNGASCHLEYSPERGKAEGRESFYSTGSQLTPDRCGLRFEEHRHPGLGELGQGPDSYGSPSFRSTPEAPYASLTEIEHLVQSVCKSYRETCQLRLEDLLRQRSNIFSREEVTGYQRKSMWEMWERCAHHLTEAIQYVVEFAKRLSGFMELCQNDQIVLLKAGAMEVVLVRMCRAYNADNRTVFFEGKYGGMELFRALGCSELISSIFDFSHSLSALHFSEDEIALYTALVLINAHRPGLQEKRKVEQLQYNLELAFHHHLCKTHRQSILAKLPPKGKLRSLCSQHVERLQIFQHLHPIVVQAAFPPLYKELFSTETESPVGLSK

Assay [15] can be described thus: Cellular Toxicity (caspase-3) MRC-5 (AID 659). Particulars: MRC-5 cells, luminescence, normalized: DMSO 0%, 10 µM staurosporine 100%; series mostly up to 91.7 µM. Put shortly: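 MRC-5 fibroblasts, 1500/well; 16 h cpd, 37 °C; Caspase-Glo 3/7, 1 h RT; lumi read. Norm: DMSO = 0%, 10 uM staurosporine = 100%. Hill-fit AC50 from qHTS conc-response.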
Assay [16] concerns the target Glucocorticoid receptor (Homo sapiens) (UniProt P04150). As to the kind of experiment: qHTS assay for small molecule agonists of glucocorticoid receptor signaling (AID 588532; active = well fitted curve in the direction sought with a large enough effect in the signal ratio, with a control signal flat; the % refers to the signal ratio;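 also: 100% = dexamethasone at 0.1 µM and 0% = DMSO only wells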). Particulars: HeLa MMTV-bla, beta-lactamase ratio, agonist, 18 h; hits give high values; percent of dexamethasone control, DMSO zero. In a few lines: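 Cells were plated and rested 3-5 h at 37 C, compounds were added in titration and incubated 18 h, then CCF4 substrate was loaded for 2 h at RT before reading blue/green fluorescence. EC50 came from Hill-equation fitting.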

Assay [17] deals with Voltage-gated inwardly rectifying potassium channel KCNH2 (Homo sapiens) (UniProt Q12809). Put plainly: qHTS Assay for Small Molecule Inhibitors of the Human hERG Channel Activity (AID 588834).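 Also: top concentration of the series differs between compounds; % is scaled to controls: 0 for no effect and ±100 for the full control effect; lower thallium flux fluorescence means stronger hERG block; nearly all actives have a fitted effect of over 50% in size.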 The settings on record: U2OS BacMam hERG, FluxOR thallium flux fluorescence; series mostly up to 92.2 µM. Put shortly:
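Homogeneous FluxOR thallium flux assay using hERG-expressing U2OS cells (BacMam). Compound treatment about 10 minutes preceded stimulation; reduced fluorescence taken as channel block.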

The nature of assay [18]: qHTS assay for small molecule antagonists of the retinoid-related orphan receptor gamma (ROR-gamma) signaling pathway - cell viability counter screen (AID 720652; active = well fitted curve in the direction sought with a large enough effect in the repeat runs; an effect the other way counts as inactive or inconclusive;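 also: CHO reporter cells with doxycycline-induced ROR-gamma expression; compound exposure lasted 16 hr before ATP read; % is scaled to controls: 0 for no effect and ±100 for the full control effect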). The settings on record: RORgamma reporter cell line viability counter screen; series mostly up to 92.2 µM. Put shortly:
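Steps: seed CHO cells bearing TET-inducible ROR and ROR response element-luciferase; rest 5 hr at 37 C; add compound, then doxycycline; incubate 16 hr; add CellTiter-Glo and read luminescence as ATP-based viability.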

Assay [19] in a line: qHTS assay for small molecule activators of the human pregnane X receptor (PXR) signaling pathway (AID 720659; call rule not given here; also: 0% is about no effect). Particulars: DPX-2 HepG2 CYP3A4-luciferase, 24 h; series mostly up to 92.3 µM.
A short description of assay [20]: qHTS assay for small molecule activators of the p53 signaling pathway (AID 651743; active = well fitted activation curve with a large enough effect in the signal ratio, not every such curve was filed as active; the % refers to the signal ratio; also: potency is read from the fitted curve at half-maximal effect; as to activation: % of control where 0% means no effect). The settings on record: HCT-116 p53RE-bla, beta-lactamase FRET ratio, 16 h; activation: hits give high values. Put shortly:
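Following 16 hours of compound exposure at 37 C, HCT-116 cells bearing the p53RE-bla reporter were loaded with LiveBLAzer B/G FRET substrate for 2 hours at room temperature and fluorescence intensity was recorded.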

Sequence of Thyroid hormone receptor beta (Homo sapiens) (P10828 whole entry, looked up): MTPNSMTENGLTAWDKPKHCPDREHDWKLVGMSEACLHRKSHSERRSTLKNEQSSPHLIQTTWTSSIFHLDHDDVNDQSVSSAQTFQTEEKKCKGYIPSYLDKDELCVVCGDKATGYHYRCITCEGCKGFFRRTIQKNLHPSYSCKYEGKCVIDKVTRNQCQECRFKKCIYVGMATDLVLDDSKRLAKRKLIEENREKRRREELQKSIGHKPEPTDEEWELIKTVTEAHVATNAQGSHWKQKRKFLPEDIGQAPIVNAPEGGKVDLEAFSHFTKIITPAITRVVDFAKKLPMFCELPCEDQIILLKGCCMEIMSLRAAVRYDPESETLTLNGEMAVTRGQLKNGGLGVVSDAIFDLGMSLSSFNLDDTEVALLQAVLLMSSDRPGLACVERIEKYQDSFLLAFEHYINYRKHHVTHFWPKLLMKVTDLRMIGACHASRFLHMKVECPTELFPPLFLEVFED
Sequence of Voltage-gated inwardly rectifying potassium channel KCNH2 (Homo sapiens) (Q12809 whole entry, looked up): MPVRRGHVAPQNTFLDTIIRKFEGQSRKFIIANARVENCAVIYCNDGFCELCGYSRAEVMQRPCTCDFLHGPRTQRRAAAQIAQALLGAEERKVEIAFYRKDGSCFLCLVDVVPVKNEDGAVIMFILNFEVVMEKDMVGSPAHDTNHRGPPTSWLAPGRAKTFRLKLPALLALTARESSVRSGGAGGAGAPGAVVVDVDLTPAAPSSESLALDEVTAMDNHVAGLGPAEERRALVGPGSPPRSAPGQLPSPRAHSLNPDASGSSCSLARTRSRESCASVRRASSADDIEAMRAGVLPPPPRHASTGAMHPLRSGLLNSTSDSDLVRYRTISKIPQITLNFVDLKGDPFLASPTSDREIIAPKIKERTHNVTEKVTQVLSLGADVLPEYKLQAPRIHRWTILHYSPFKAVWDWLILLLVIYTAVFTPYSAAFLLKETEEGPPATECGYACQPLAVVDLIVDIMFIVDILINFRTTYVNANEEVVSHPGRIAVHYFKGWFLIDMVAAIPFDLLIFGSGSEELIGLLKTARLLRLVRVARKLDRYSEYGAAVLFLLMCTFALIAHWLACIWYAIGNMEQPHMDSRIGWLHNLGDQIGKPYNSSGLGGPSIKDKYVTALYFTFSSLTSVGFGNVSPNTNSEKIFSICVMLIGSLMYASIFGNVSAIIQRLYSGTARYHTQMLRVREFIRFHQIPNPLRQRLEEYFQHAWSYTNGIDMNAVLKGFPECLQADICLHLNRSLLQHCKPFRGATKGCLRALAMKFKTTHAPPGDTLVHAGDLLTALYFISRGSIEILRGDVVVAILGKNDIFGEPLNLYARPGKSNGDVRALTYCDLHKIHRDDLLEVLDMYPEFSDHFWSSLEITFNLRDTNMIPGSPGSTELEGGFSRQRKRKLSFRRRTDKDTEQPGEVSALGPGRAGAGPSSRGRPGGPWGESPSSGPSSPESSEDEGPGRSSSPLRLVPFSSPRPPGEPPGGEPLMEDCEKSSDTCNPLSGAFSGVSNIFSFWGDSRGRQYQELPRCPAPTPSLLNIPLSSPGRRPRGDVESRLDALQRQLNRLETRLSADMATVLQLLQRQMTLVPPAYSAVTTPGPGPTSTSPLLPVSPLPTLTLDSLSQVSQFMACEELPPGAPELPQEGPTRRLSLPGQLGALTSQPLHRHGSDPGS
Sequence of Cytochrome P450 3A4 (Homo sapiens) (P08684 whole entry, looked up): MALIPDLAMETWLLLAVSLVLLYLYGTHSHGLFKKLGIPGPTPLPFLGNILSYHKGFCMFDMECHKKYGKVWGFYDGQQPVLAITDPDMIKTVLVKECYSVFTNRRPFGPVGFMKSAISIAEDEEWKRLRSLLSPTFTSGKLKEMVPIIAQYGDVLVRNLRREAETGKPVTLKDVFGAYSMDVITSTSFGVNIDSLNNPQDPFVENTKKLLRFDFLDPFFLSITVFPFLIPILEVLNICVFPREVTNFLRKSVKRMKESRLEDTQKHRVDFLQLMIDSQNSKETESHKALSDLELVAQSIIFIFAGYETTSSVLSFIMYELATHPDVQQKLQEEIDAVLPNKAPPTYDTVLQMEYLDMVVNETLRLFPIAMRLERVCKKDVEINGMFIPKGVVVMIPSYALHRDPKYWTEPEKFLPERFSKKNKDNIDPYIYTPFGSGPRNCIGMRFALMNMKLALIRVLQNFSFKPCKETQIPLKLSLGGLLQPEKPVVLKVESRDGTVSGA
Sequence of Glucocorticoid receptor (Homo sapiens) (P04150 whole entry, looked up): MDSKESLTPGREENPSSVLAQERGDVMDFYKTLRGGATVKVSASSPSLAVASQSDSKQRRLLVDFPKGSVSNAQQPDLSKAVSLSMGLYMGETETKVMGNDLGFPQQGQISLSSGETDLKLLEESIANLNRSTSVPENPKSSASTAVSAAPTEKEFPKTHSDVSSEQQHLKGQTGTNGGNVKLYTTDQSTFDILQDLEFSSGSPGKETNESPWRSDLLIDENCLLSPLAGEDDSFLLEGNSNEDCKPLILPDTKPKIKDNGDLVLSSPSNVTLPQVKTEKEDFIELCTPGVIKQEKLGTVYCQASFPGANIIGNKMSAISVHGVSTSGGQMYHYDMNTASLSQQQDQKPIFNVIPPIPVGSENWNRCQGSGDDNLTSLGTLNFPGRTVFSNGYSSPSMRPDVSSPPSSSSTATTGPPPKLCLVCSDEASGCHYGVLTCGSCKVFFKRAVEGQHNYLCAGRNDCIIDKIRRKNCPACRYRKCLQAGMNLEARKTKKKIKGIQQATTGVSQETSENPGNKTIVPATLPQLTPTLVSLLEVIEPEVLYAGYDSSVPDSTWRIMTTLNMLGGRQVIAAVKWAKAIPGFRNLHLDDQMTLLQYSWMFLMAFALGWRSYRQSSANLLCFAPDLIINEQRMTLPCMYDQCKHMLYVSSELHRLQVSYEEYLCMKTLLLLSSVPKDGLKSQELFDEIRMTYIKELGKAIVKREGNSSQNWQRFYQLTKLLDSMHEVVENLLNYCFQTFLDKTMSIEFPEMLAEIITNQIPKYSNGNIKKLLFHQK

With `CC1=C(/C=C/C(C)=C/C=C/C(C)=C/C=O)C(C)(C)CCC1`, the Potency in assay [1] is 21.5 µM (active); in [2], 53.9 µM (active); in assay [3], 25.1 µM (active); in [8] it was 29.8 µM (active). Further, the Potency entry in [4], in [5], in [6], in assay [7], in assay [10] and in [11] was “inactive” throughout. Moreover, the activation in assay [9] was -2.37%.

For `C/C=C1/C(=O)C[C@H]2[C@@H]3CCC4=CC(=O)CC[C@]4(C)[C@H]3CC[C@]12C`, the Potency in assay [1] is 56.2 µM (active); in assay [3] it was 25.1 µM (active); in assay [8], 3.76 µM (active); in assay [14], 47.3 µM (active). In assay [12], the activity change, negative = cytotoxicity is -151% (active). The Potency result in assay [4], in [13], in [7], in assay [10] and in assay [11] was “inactive” throughout.

As for `CC(=O)CC(=O)Nc1ccccc1`, the Potency in assay [2] was greater than 92 µM. The activity change, negative = cytotoxicity in [12] was -3.89%. Moreover, the Potency result in assay [3], in assay [4], in assay [13], in [5], in assay [6] and in assay [7] was “inactive” throughout. Also, the Potency entry in assay [17], in assay [8], in assay [10], in assay [11] and in assay [18] was “inactive” in each case. In addition, the result in assay [15] and in assay [19] was inactive. Further, the activation was -8.89% in [16]; -0.0343% and 0.349% in assay [9].

Consider `C=C1CC[C@H](O)C/C1=C/C=C1\CCC[C@]2(C)[C@@H]([C@H](C)CCCC(C)C)CC[C@@H]12`, for which the Potency in assay [1] was 27.5 µM (active); in assay [3], 31.6 µM (active). For the same molecule, the Potency result in assay [4], in assay [7], in [17], in [10] and in assay [11] was “inactive” in each case. Besides, the activation was -3.67% in assay [16] and 1.86% in assay [9].

With `c1ccc2c(c1)ccc1ccccc12`, the Potency in assay [1] and in [2] was greater than 92 µM each time. Moreover, the activity change, negative = cytotoxicity in [12] is -132% (active). The Potency entry in assay [4], in assay [13], in [5], in assay [6], in assay [7] and in assay [17] was “inactive” each time. The Potency result in assay [8], in [10], in [11], in assay [14] and in assay [18] was “inactive” each time. Further, the molecule was classed as inactive in assay [15] and in assay [19]. Further, the activation in assay [16] is 3.65% and 10.6%; in assay [20], -2.61% and 2.1%; in [9], -1.69% and -0.971%.

For `Nc1cc(C(=O)O)c(O)c(S(=O)(=O)O)c1`, the Potency in assay [1] and in assay [2] was greater than 92 µM throughout. Moreover, in assay [12], the activity change, negative = cytotoxicity is -24.6%. In addition, the Potency result in [3], in assay [13], in assay [5], in assay [6], in assay [7] and in [17] was “inactive” in each case. The Potency result in assay [8], in assay [10] and in assay [18] was “inactive” each time. Besides, the activation was 1.03% in assay [16] and -4.77% in assay [20]. Besides, the result in assay [19] was inactive.

`CCN(CC)c1ccc2c(C)cc(=O)oc2c1`: the Potency was greater than 92 µM in [1]; greater than 92 µM in assay [2]; 44.7 µM (active) in assay [6]; 22.4 µM (active) in [7]; 37.6 µM (active) in assay [8]; 39.8 µM (active) in assay [20]. The Potency entry in [3], in [17], in [14] and in assay [18] was “inactive” each time. Moreover, the call in assay [15] was inactive.
